About 83,000 compounds went through this panel and 20% of them were active in at least one assay; those are over-represented in the sample as a whole.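 Plates (96-well) were seeded with cells, treated with compound at one concentration, and incubated for 48 hours before percent growth was determined.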 Values without a mark were called inactive. The source made the active and inactive calls. Rule for the calls: active = growth percent below 10; inactive = the rest.
Tests used:
Assay in all cases: NCI-60 one-dose screen, 48 h (100 = growth as untreated, 0 = no growth, -100 = all killed)
Conditions in all cases: 10 µM
[1] = system: HT29 colon
[2] = system: SNB-75 CNS
[3] = system: SNB-19 CNS
[4] = system: U251 CNS
[5] = system: PC-3 prostate
[6] = system: SK-MEL-5 melanoma
[7] = system: UACC-62 melanoma
[8] = system: LOX IMVI melanoma
[9] = system: SK-MEL-28 melanoma
[10] = system: SK-MEL-2 melanoma

| Structure (SMILES) | growth [1] | growth [2] | growth [3] | growth [4] | growth [5] | growth [6] | growth [7] | growth [8] | growth [9] | growth [10] |
| --- | --- | --- | --- | --- | --- | --- | --- | --- | --- | --- |
| CCOCC(=O)C(C#N)c1ccc(Cl)c(Cl)c1 (stereo not given) | 104% | 78.2% | 107% | 94.7% | 87% | 96% | 95.4% | 100% | 100% | 115% |
| Cc1[nH]nc2c1C(c1cnn(C)c1)C(C#N)=C(N)O2 (stereo not given) | 114% | 73.6% | 98.2% | 102% | 91.2% | 105% | 111% | 94.9% | 110% | 93.8% |
| CCCCOc1ccc(NC(=O)Nc2nnc(C)s2)cc1 | 99.4% | 105% | 98.2% | 93.2% | 92.5% | 102% | 82.5% | 78.9% | 106% | 105% |
| Nc1nc(N)c(NC(=O)CNc2ccc(C(=O)O)cc2)c(N)n1 | 107% | 76% | 105% | 105% | 101% | 103% | 101% | 98.3% | 97.9% | 102% |
| COc1cc(Cc2cc(-c3ccc(Cl)cc3)n[nH]c2=O)ccc1O | 110% | 70.8% | 86.2% | 108% | 105% | 80.7% | 96.4% | 115% | 122% | 117% |
| COc1cc(CNc2ccccc2C(=O)N2CCN(C(=O)c3cc(-c4cc(OC)c(OC)c(OC)c4)n4nc(-c5ccccc5)cc4n3)CC2)cc(OC)c1OC | 12.9% | 33.5% | 64.1% | 35.2% | 26.9% | 16.5% | 27% | 35.7% | 53% | -0.722% (active) |
| Nc1c(C(=O)Nc2ccccc2)sc2nc3c(cc12)C(O)CCC3 (stereo not given) | 6.61% (active) | 36.6% | 58.6% | 23.9% | 31.8% | 42.4% | 55.4% | 47.5% | 62.6% | 37.8% |
| COc1ccc(-c2nnc(-c3c(-c4ccccc4)nc4ncccn34)o2)cc1OC | 102% | 74.1% | 100% | 101% | 97.9% | 95.4% | 102% | 102% | 112% | 96.3% |
| COc1ccc2c(c1OC)O/C(=C\c1ncc([N+](=O)[O-])n1C)C2=O | -20.8% (active) | 76.6% | 66.2% | 55.2% | 60.2% | -66.5% (active) | 0.211% (active) | 0.891% (active) | -38% (active) | -58.9% (active) |
| Cc1cc(=O)[nH]c(N/N=C/c2ccccc2O)n1 | 46.1% | 89% | 76.9% | 45.9% | 67.4% | 90.8% | 92.3% | 59.5% | 86.3% | 73.9% |
| CCCCCCCCCCCCCC[n+]1ccc(C(N)=O)cc1 | -28.2% (active) | -24.8% (active) | -58.5% (active) | -100% (active) | -23.3% (active) | -82.8% (active) | 0.667% (active) | -48.9% (active) | 43.3% | -32.4% (active) |
| CC1(O)CCC2CC3OC3(C)CCC3OC3(C)CCC1C2(C)C (stereo not given) | 109% | 117% | 89.8% | 96% | 170% | 90.3% | 99.3% | 102% | 121% | 107% |
| Nc1nc(N)c2c(ccc3nccc32)[nH]1 | 27% | 79.2% | 62.4% | 36% | 7.39% (active) | 41.2% | 47.2% | 23% | 83.4% | 57.6% |
| O=C(N/N=C/c1ccccc1)C(Oc1ccccc1)c1ccccc1 (stereo not given) | 100% | 83.9% | 94.6% | 106% | 90.6% | 93.5% | 74.9% | 90.1% | 93.6% | 120% |
| Cc1nc2oc3ccccc3c(=O)c2cc1C(=O)NCc1ccccc1 | 94.1% | 80.9% | 84.9% | 64.7% | 90.9% | 81% | 31.1% | 55.9% | 78.5% | 9.34% (active) |
| Cn1c(C(N)=O)cc2c1-c1nc(Nc3ccccc3)ncc1CCC2 | 70% | 35.6% | 58.4% | 26.9% | 59.5% | 72.1% | 37.1% | 40.5% | 68.7% | 46% |
| COc1ccc(-c2nc3ncccn3c2-c2nnc(-c3ccc(F)cc3)o2)cc1 | 107% | 94.7% | 96.9% | 106% | 92.8% | 91.8% | 91.1% | 87.7% | 99.5% | 111% |
| COc1ccc(-c2nc3sc(-c4ccccc4)c(-c4ccccc4)n3c2/C=C/C(=O)c2ccccn2)cc1 | 34.7% | 29.1% | 97.1% | 85.4% | 3.71% (active) | 70.9% | 104% | 90.5% | 104% | 67.3% |
| N=C(N)c1ccc(-c2ccc(-c3cccs3)s2)s1 | -79.5% (active) | -31.7% (active) | -13.4% (active) | -85.9% (active) | 5.1% (active) | -9.08% (active) | -90.7% (active) | -75.7% (active) | -94.7% (active) | -0.961% (active) |
| CSc1nn(-c2ccccc2)c2ncnc(Oc3ccccc3)c12 | 87.3% | 70.1% | 93.9% | 86% | 98% | 97% | 101% | 98.4% | 111% | 80.6% |
| Cc1ccc(-c2nc(/C=C3/C(=O)N(C)c4ccc(F)cc43)c3ccccn23)cc1 | 112% | 87.4% | 101% | 80.8% | 113% | 95.6% | 97.8% | 95.9% | 108% | 115% |
| CC(C)(C)c1ccc(N2CSC(=S)N(c3ccc(C(C)(C)C)cc3)C2)cc1 | 105% | 76.1% | 95.4% | 100% | 73.8% | 96.3% | 94.9% | 101% | 105% | 101% |
| COC(=O)C1=NNC(=S)N(c2cc(C)[nH]n2)C(=O)C1 | 113% | 93.9% | 98% | 101% | 99.1% | 101% | 103% | 95.9% | 114% | 100% |
| CCN(CC)CCNc1ccc(CO)c2oc3cc(Cl)ccc3c(=O)c12 | 52.8% | 69.7% | 97% | 79.7% | 77.4% | 53.9% | 73.1% | 70.5% | 97.8% | 128% |
| CN(Cc1ccccc1)Cc1ccc([N+](=O)[O-])cc1I | 93.8% | 94.7% | 91.6% | 89.4% | 90.5% | 93.5% | 94.2% | 102% | 97.1% | 95.3% |
| CSc1nc(=O)n(Cc2ccc(Cl)cc2)c(=O)[nH]1 | 109% | 74.6% | 108% | 94.6% | 101% | 110% | 112% | 96.8% | 107% | 116% |
| CCCCN(CCCC)CCCCCCCCC(O)c1cc2ccccc2c2ccccc12 (stereo not given) | 32.9% | 61.8% | 67.9% | 49.3% | 45.2% | 70% | 61.8% | 49.2% | 79.6% | 84.7% |
| CC(=O)c1nc2ccccc2n1CCNC(N)=O | 35.9% | 24% | 91.7% | 69.8% | 72% | 82.7% | 86.6% | 62.4% | 89.6% | 84% |

— PubChem BioAssay (NCI)
